Compound activity (PubChem)
Pf Dd2 inh – inhibitors of Plasmodium falciparum Dd2 growth; 120,000 tested, 4.3% active; P. falciparum Dd2 growth, SYBR Green, 72 h; AID 1347417; Potency, µM (top dose mostly 28.9 µM), for the others: at the top dose activity, negative = inhibition, actives largely listed as inhibitors; active means well fitted inhibition curve with a large enough effect;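 further: plate controls were DMSO vehicle for no effect and reference drug for full effect; nearly all actives have a fitted effect of over 65% in size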
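Infected erythrocytes (Dd2, 0.3% parasitemia, 2.5% hematocrit final) are added to compound in RPMI-1640/Albumax II medium, grown 72 h at 37C in low oxygen, then lysed with saponin/Triton-X containing SYBR Green and read by fluorescence.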
Active calls of the source: *; i = inactive; [ ] = another dose, or the depositor's remark. Shown is part of a subset that was picked to be rich in hits. Potency means the concentration at half of the fitted maximal effect.

SMILES	Pf Dd2 inh
c1cnc2nc(-c3ccsc3)[nH]c2c1	-19.1%[44.1 µM]
COC(=O)N1CCC2(C1)N=C(c1ccccn1)C(=O)N2 (stereo not given)	i
COc1cccc(CN2CC[C@@H]3C(=O)NCCCCCCN(Cc4ccncc4)[C@@H]3C2)n1	3.98µM*
COc1ccc(CNC(=O)C[C@@H]2c3nc(NC(=O)c4cccs4)sc3C[C@@H]3[C@](C)(CO)[C@H](O)CC[C@]32C)cc1	3.98µM*
Cc1c(CN2C[C@@H](CN(C)CCO)[C@@H](CO)C2)[nH]c2c(Cl)cccc12	12.6µM*
Cc1noc(C)c1CN1C[C@@H]2C(C(=O)Nc3ccccc3)=NO[C@@H]2C1	42.5%[44.1 µM]
CCS(=O)(=O)N1CCCC(Cc2ncc(C)n2Cc2ccc(F)cc2)C1 (stereo not given)	1.78µM*
O=C(NC1CC(=O)N(Cc2ccccc2C(F)(F)F)C1)c1cscn1 (stereo not given)	-18.2%
Cc1ncc2n1C(=O)N(C1CCN(C(=O)c3ccccc3F)CC1)C2	9.7%[44.1 µM]
CC(=O)N1CCCC(c2nc(CCOCC3CC3)no2)C1 (stereo not given)	-10.2%
CCCn1ncc(CN2CCC(Cc3cccc(C(F)(F)F)c3)(C(=O)OCC)CC2)c1C	12.6µM*
COc1ccccc1CCN1Cc2cc(NC(=O)Cc3cccs3)ccc2OC(C)C1=O (stereo not given)	11.2µM*
CC(C)NC(=O)c1cc(-c2cccc(C(F)(F)F)c2)c2nncn2n1	4.2%
CC(=O)NCCNC(=O)[C@H]1CN2CCC1C[C@@H]2Cn1cc(CSc2ccccc2)nn1 (stereo not given in full)	40.7%
O=S(=O)(c1cccnc1)N1CCC(OC2CCN(Cc3cccnc3)CC2)CC1	-19.5%
COc1ccc2nc3n(c2c1)[C@@H](CNCc1ccc(C(=O)O)cc1)COC3	13.2%[44.1 µM]
O=C(C[C@@H]1O[C@H](CNCc2ccc(F)cc2)[C@@H](O)[C@H]1O)NCc1ccc(F)cc1	4.4%[44.1 µM]
C=CCn1cc2c3c(cccc31)[C@H](CC(C)C)N[C@H](C(=O)NCCN(C)C)C2	-3.1%[44.1 µM]
COc1ccc(-c2cc3nc(C)c(CCC(=O)N4CCN(c5ccccc5)CC4)c(C)n3n2)c(OC)c1	29.5%
COC(=O)CNC(=O)C1c2ccccc2C(=O)N(CC(C)C)C12CCCCC2 (stereo not given)	-6.9%
Cc1cccc(NC(=O)N2CC=C(c3c[nH]c4ccccc34)CC2)c1C	3.16µM*
Cc1oc(-c2cccc(C(F)(F)F)c2)nc1CN1CCCC(CO)C1 (stereo not given)	11.2µM*
COc1c(C)cccc1C(=O)N1CCC2(CC1)Nc1ccccc1NC2=O	-2.0%
CCC(=O)N1CCc2cc(Br)cc(S(=O)(=O)NCCc3ccc(C)cc3)c21	i
CN(C)c1cccc(NC(=O)C2=NO[C@@H]3CN(c4cccnc4)C[C@H]23)c1	-4.7%[44.1 µM]
SMILES	Pf Dd2 inh
O=C(Nc1ccc(F)cc1)C1CN(c2ccccc2)C(=O)N1 (stereo not given)	3.1%[44.1 µM]
COCc1cc(C[C@@H]2CC[C@H](O)[C@@H](CNCc3ccccc3)O2)no1	i
Cc1cccc(NC(=O)N2CCCC(c3nnnn3C)C2)c1 (stereo not given)	7.2%
CN(Cc1ccc(F)cc1)C1CCCc2ccccc21 (stereo not given)	i
CC(C)CCN1CCCC2(C1)C(=NC1CCCC1)NC(=O)N2c1cccnc1 (stereo not given)	-14.5%
CNC(=O)[C@@H](Cc1ccccc1)N1CCC[C@H]1C(=O)NC1CC1	i
Cc1ccc(CNC(=O)c2ccc(NC(=O)c3cc4c(=O)[nH]c(C)cn4n3)cc2)cc1	3.98µM*
CCc1ccc(-c2nn(CC(=O)NCc3ccccc3)c3c2cnc2ccc(F)cc23)cc1	-1.0%
C#CCOc1ccc(-c2nnc(Nc3ccc(NC(C)=O)cc3)c3ccccc23)cc1	44.1%
O=C1CC(c2ccccc2)N(C(=O)CNC(=O)c2ccc3cc[nH]c3c2)CCCCCN1 (stereo not given)	10µM*
COc1ccccc1C(=O)N1C[C@@H]2CCCN3CCC[C@@H]([C@H]23)[C@H]1CCCC(=O)N1CCOCC1	12.7%
COCCn1c(COc2ccc(S(C)(=O)=O)cc2)nnc1C1CC(N)C1 (stereo not given)	-17.1%
Cc1noc(-c2cccn3c(CNC(=O)c4cccc(F)c4)nnc23)n1	i
O=C(COc1ccccc1)NC[C@H]1COCc2nc3cccnc3n21	i
COc1ccc(-c2nc(C3CC3)nc3c2CN(S(=O)(=O)c2cccc(OC)c2)CC3)cc1	-27.7%
CN1CCN(C(=O)c2ccc3c(c2)N(Cc2c(F)cccc2Cl)C(=O)c2ccccc2S3)CC1	0.199µM*
O=C1NC2(CCCN(C(=O)c3ccc(Cl)cc3)C2)Oc2ccccc21 (stereo not given)	14.6%
COc1cc(-n2cnnn2)cc(-n2ccnc2-c2cc3n(n2)CCCNC3)c1	5.8%
COCc1cc(C)nc2sc3c(c12)NC(c1ccccc1C(=O)O)N(c1ccc(OC)cc1)C3=O (stereo not given)	i
COc1cccc(CN2CC3(C2)C(=O)N(CCCN2CCCC2=O)C(=O)[C@@H]2C[C@@H](O)CN23)c1	20.4%
O=C(C1COc2ccccc2O1)N(Cc1cccnc1)c1nc2ccc(Cl)cc2s1 (stereo not given)	i
O=C(Cc1ccccc1)N1CCC(O)(c2csc(CN3CCOCC3)n2)CC1	0.8%[44.1 µM]
O=C([C@@H]1C[C@H](Oc2ccccc2)CN1C(=O)c1ccncc1)N1CCCC1	-14.1%
CN1C(=O)c2ccccc2Sc2ccc(NC(=O)c3ccccc3F)cc21	-4.1%
O=C(NC1CCCC1)c1ccc2c(c1)N(Cc1c(F)cccc1Cl)C(=O)c1ccccc1S2	-19.0%
SMILES	Pf Dd2 inh
COc1ccccc1N1CCN(C(=O)CCS(=O)(=O)c2cc(Br)cc3c2N(C(C)=O)CC3)CC1	i
Cc1nc([C@@H]2CN(C3CCN(CCc4ccccc4)CC3)C[C@H]2C(N)=O)n[nH]1	18.1%
O=C1NCN(Cc2ccc(Cl)cc2)C12CCN(Cc1ccccn1)CC2	-15.5%
CN1CCC2(C1)CN(CC1CCOCC1)c1ccc(C(=O)NCCCO)cc12 (stereo not given)	56.5%[44.1 µM]
O=C(c1ccc(F)cc1)N1CCC2(CC1)NC(=O)N(c1ccccc1Cl)N2	i
Cc1cc(C)n2nc(CC(=O)NC[C@@H]3C[C@H](F)CN3)nc2n1	-8.5%
O=C(O)c1ccc2nc(-c3cc4cc(F)ccc4oc3=O)[nH]c2c1	-1.3%
CCN1C(=O)c2ccccc2S(=O)c2ccc(C(=O)N3CCN(c4ccccc4OC)CC3)cc21 (stereo not given)	5.01µM*
COc1ccc(NC(=O)c2sc3nc4c(cc3c2N)CN(Cc2ccccc2)CC4)cc1	i
Cc1noc(-c2cccc(OC3CN(C(=O)CCCc4ccccc4)C3)c2)n1	i[5.79 µM]
O=C(NC1CCN(c2cc(-c3cccs3)[nH]n2)C1)c1ccccc1Cl (stereo not given)	i
CCCC1=Nc2cc(C(=O)NCCc3ccc(OC)cc3OC)ccc2Sc2ccccc21	-16.8%
COCCC(=O)N1CC(F)(F)C[C@H]1c1nc(C2CC2)no1	1.2%
CCCCS(=O)(=O)c1oc(-c2ccc(F)cc2)nc1S(=O)(=O)c1ccccc1	-23.7%
CCOc1ccc(C(=O)Nc2ccc(S(=O)(=O)Nc3nc(C)cc(C)n3)cc2)cc1OC	8.9%
CCN1CCC(N2CC[C@@H]3C(=O)NCCCCCCN(Cc4ccncc4)[C@@H]3C2)CC1	3.9%
COc1ccc(Nc2c3c(nc4ccc(NC(=O)c5ccc(F)cc5)cc24)CCCC3)cc1OC	3.98µM*
CCN(Cc1ccc(C)o1)C(=O)c1ccc2nc(-c3ccc(F)cc3)cn2c1	4.0%
COCCNC(=O)c1ccc2c(c1)N(Cc1cc(C)ccc1C)C(=O)c1ccccc1S2=O (stereo not given)	i
O=C(N[C@H]1CO[C@H]2[C@@H]1OC[C@@H]2n1nnnc1Oc1ccc(-n2ccnc2)cc1)c1ccc(C(F)(F)F)cc1	-21.6%
